Source: PubChem BioAssay AID1159580 (chemical genetic matrix, 2015)
Screen size: about 5,500 compounds; about 2,000 (36%) were called active. Inconclusive results (about 18%) are left out. Cut-off read from the data, not from the text of the source: active = normalized growth mostly below about 0.91 (no sharp cut-off); inconclusive = no clear call, values can overlap the other calls; inactive = mostly above about 0.92. The list shows a part of the results.

Assay: chemical genetic growth profiling, strain panel (AID 1159580);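 note: tested at 20 µM; growth read once vehicle control cultures reached saturation at 30 °C; 1 = growth at the plate median or of vehicle wells; lower values mean less growth of the strain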
Details: growth OD

Measured: normalized growth

CSc1nc(N)n(-c2ccccc2)n1
inactive: S. cerevisiae deletion strains, locus YAL013W, strain DEP1, hits give low values 1 | S. cerevisiae deletion strains, locus YBR229C, strain ROT2, hits give low values 1.02 | S. cerevisiae deletion strains, locus YCL061C, strain MRC1, hits give low values 1.02 | S. cerevisiae deletion strains, locus YDL101C, strain DUN1, hits give low values 1 | S. cerevisiae deletion strains, locus YDL134C, strain PPH21, hits give low values 1.01 | S. cerevisiae deletion strains, locus YDR150W, strain NUM1, hits give low values 0.916 | S. cerevisiae deletion strains, locus YEL061C, strain CIN8, hits give low values 1.06 | S. cerevisiae deletion strains, locus YGR078C, strain PAC10, hits give low values 1 | S. cerevisiae deletion strains, locus YGR229C, strain SMI1, hits give low values 0.99 | S. cerevisiae deletion strains, locus YHR030C, strain SLT2, hits give low values 1.05 | S. cerevisiae deletion strains, locus YHR087W, strain rtc3, hits give low values 1 | S. cerevisiae deletion strains, locus YJR043C, strain POL32, hits give low values 0.989 | S. cerevisiae deletion strains, locus YJR075W, strain HOC1, hits give low values 1 | S. cerevisiae deletion strains, locus YKL190W, strain CNB1, hits give low values 1.01 | S. cerevisiae deletion strains, locus YLR039C, strain RIC1, hits give low values 1.03 | S. cerevisiae deletion strains, locus YLR058C, strain SHM2 (second series), hits give low values 1.02 | S. cerevisiae deletion strains, locus YLR085C, strain ARP6, hits give low values 0.995 | S. cerevisiae deletion strains, locus YLR262C, strain YPT6, hits give low values 1.09 | S. cerevisiae deletion strains, locus YML094W, strain GIM5, hits give low values 0.988 | S. cerevisiae deletion strains, locus YMR219W, strain ESC1, hits give low values 1 | S. cerevisiae deletion strains, locus YMR263W, strain SAP30, hits give low values 1 | S. cerevisiae deletion strains, locus YNL153C, strain GIM3, hits give low values 1 | S. cerevisiae deletion strains, locus YNL298W, strain CLA4 (second series), hits give low values 1 | S. cerevisiae deletion strains, locus YNL322C, strain KRE1, hits give low values 1 | S. cerevisiae deletion strains, locus YNR030W, strain Alg12, hits give low values 1.02 | S. cerevisiae deletion strains, locus YPL055C, strain LGE1, hits give low values 0.994 | S. cerevisiae deletion strains, locus YPL241C, strain CIN2, hits give low values 1.01 | S. cerevisiae deletion strains, locus YPR135W, strain CTF4, hits give low values 1.07 | S. cerevisiae strains, strain wild type, hits give low values 1.01
